# This is part of a sample that, as a whole, favours compounds with a hit. Of some 83,000 tested, about 20% had one in any assay.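 Compound tested at a single concentration for 48 hours in 96-well plates; a percent growth value below 10 was scored as active.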 A number with no mark means an inactive call. Active and inactive are the calls of the source.
# Assays:
# Assay in all cases: NCI-60 one-dose screen, 48 h (100 = growth as untreated, 0 = no growth, -100 = all killed)
# Conditions in all cases: 10 µM unless noted
# [1] = tested on: SR leukemia
# [2] = tested on: RPMI-8226 leukemia
# [3] = tested on: OVCAR-8 ovarian
# [4] = tested on: OVCAR-5 ovarian
# [5] = tested on: OVCAR-4 ovarian
# [6] = tested on: SK-OV-3 ovarian
# [7] = tested on: IGROV1 ovarian
# [8] = tested on: OVCAR-3 ovarian
# [9] = tested on: HS 578T breast
# [10] = tested on: NCI/ADR-RES ovarian
# [11] = tested on: T-47D breast
# [12] = tested on: BT-549 breast
# [13] = tested on: MDA-MB-435 melanoma
# [14] = tested on: SW-620 colon
# [15] = tested on: MCF7 breast
# [16] = tested on: HCT-116 colon
# [17] = tested on: HCC-2998 colon
# [18] = tested on: KM12 colon
SMILES,growth [1],growth [2],growth [3],growth [4],growth [5],growth [6],growth [7],growth [8],growth [9],growth [10],growth [11],growth [12],growth [13],growth [14],growth [15],growth [16],growth [17],growth [18]
CC1COCC(C)N1C1=C(Cl)C(=O)c2ccccc2C1=O (centres undefined),41.6%,52.5%,47.4%,106%,-4.76% (active),95.9%,50.4%,46.1%,100%,76.8%,-55.2% (active),76%,29.6%,42.6%,50.8%,-9.39% (active),101%,89%
O=C(O)c1cccc(N/C=C/C(=O)c2cc3cc(Br)ccc3oc2=O)c1,105%,101%,105%,98.8%,95.1%,98.9%,106%,95.8%,94.7%,104%,90.5%,86.1%,96.5%,98.1%,88.4%,93.3%,105%,95.8%
CCCCCCCCCCCCCCCCCCOc1ccccc1CC(=O)NCC[N+]1(C)CCOCC1,18.2%,-4.77% (active),67.8%,26.3%,71.7%,81.2%,-67.2% (active),67.3%,67.4%,103%,62.3%,39.8%,76%,79.2%,69%,61.8%,31.1%,5.07% (active)
Nc1c(C(=O)Nc2ccncc2)sc2nc3c(cc12)CCCCC3,43.6%,47.2%,65.2%,83.4%,55.8%,75.8%,98.9%,88.9%,85.1%,75.5%,25.7%,50.4%,67%,105%,58.5%,66.4%,85.3%,75.6%
O=C(N=Nc1c(O)[nH]c2ccccc12)Nc1ccc(Cl)cc1,79.1%,56.1%,102%,86%,98.2%,96.5%,80.2%,97.5%,95.1%,110%,87.2%,103%,95.5%,90.3%,76.3%,94.4%,99%,81.1%
COc1cc(/C=C2\C(=O)N(c3c(Cl)cccc3Cl)c3ccccc32)cc(OC)c1OCCCCCCn1c2ccccc2c(=O)c2ccccc21,85.7%,102%,98.3%,88.6%,95.5%,110%,75.5%,104%,113%,109%,89.6%,94.4%,103%,106%,92%,95.9%,112%,103%
Cc1cc(F)ccc1S(=O)(=O)Nc1cc(-c2c(O)ccc3ccccc23)c(O)c2ccccc12,18.8%,11.6%,37.1%,56.9%,-8.24% (active),52.3%,27.6%,17.3%,42.3%,31.3%,7.54% (active),30.1%,28%,25.8%,30.1%,5.49% (active),-3.54% (active),3.55% (active)
CCCCCCCCn1ccc2cc(NC(=O)Cn3cc(CN4CCOCC4)nn3)ccc21,87.6%,94.8%,102%,91.1%,99.5%,111%,96.4%,98.2%,90%,115%,93.4%,78.2%,99.7%,97.4%,89.5%,92.5%,113%,93.3%
Cc1ncc(C(=O)Nc2ccc(CN3CCN(C)CC3)c(C(F)(F)F)c2)cc1C#Cc1cnc(N)c2cnccc12,-17.8% (active),39.2%,15.4%,12.5%,40.7%,-30.9% (active),-31.3% (active),31.2%,-16.6% (active),55.3%,8.63% (active),14.6%,6.4% (active),-55.3% (active),-73.7% (active),-86.1% (active),-1.5% (active),9.54% (active)
CC(=O)c1cc(-c2ccccc2N)n(-c2ccc3c(c2)OCO3)c1C,14%,19.8%,18.7%,30%,48.3%,33.7%,22%,5.55% (active),32.6%,13.1%,71%,1.13% (active),-43.6% (active),29.2%,14.8%,6.22% (active),15.8%,5.16% (active)
Cc1ccc(-c2csc(NC(=O)N3CCN(c4cc5c(cc4F)c(=O)c(C(=O)O)cn5C4CC4)CC3)n2)cc1,18.2%,4.84% (active),7.72% (active),23.2%,33.5%,-11.6% (active),17%,7.6% (active),38.6%,21.8%,11.5%,3.9% (active),17.6%,27.2%,6.05% (active),11.4%,32.9%,11.4%
CCC(C)Nc1ccc(NC(C)CC)cc1 (centres undefined),76.1%,65.8%,89.2%,103%,84.1%,98.4%,65.4%,28.6%,110%,94.5%,79.7%,85.4%,95.3%,106%,47.2%,28.2%,80.2%,112%
CCN(CC)CCOc1ccc(Nc2ncc3cc(-c4ccc(O)cc4)c(=O)n(C)c3n2)cc1,-20.5% (active),70.6%,55.7%,57.9%,110%,53%,23.2%,71.1%,33.5%,84%,67.4%,30.1%,61.1%,-33.7% (active),51.5%,32%,86.8%,37.2%
O=C(CCC(=O)c1nc2ncccc2[nH]1)NN1C(=O)CSC1c1ccc(Cl)cc1 (centres undefined),55.9%,87.1%,101%,106%,94.1%,100%,86.7%,98.7%,101%,100%,90.7%,120%,99.7%,81.4%,87%,86%,112%,94.7%
Nc1n[nH]c2ccc([C@@H]3Nc4cc5[nH]ncc5cc4[C@H]4C5CCC(C5)[C@@H]34)cc12 (some centres undefined),20%,5.15% (active),29.7%,31.2%,43.3%,52.8%,22.7%,-27.6% (active),32%,21.6%,51.9%,11.3%,-41.2% (active),21.6%,12.3%,8.92% (active),18.1%,15.6%
Cn1ccnc1C(=O)/C=C/c1ccc(C(=O)Nc2ccc(F)cc2)cc1,2.09% (active),-17.1% (active),18.3%,21.4%,28.5%,59.1%,7.02% (active),10.8%,40.9%,11.2%,23.4%,-14.9% (active),18.3%,4.13% (active),19%,-81.5% (active),-0.654% (active),3.4% (active)
N=c1sc(Cc2cc(Cl)ccc2Cl)cn1CC(=O)c1ccccc1,27.4%,70.4%,62.6%,47.8%,56.5%,67.9%,35.6%,45.4%,59.2%,36%,38.3%,68.8%,-41.5% (active),21.2%,32.3%,26.1%,31.6%,16.1%

SMILES,growth [1],growth [2],growth [3],growth [4],growth [5],growth [6],growth [7],growth [8],growth [9],growth [10],growth [11],growth [12],growth [13],growth [14],growth [15],growth [16],growth [17],growth [18]
CN(Cc1cnc2nc(N)nc(N)c2n1)c1c(Cl)cc(C(=O)NC(CCC(=O)O)C(=O)O)cc1Cl (centres undefined),42.4%,45.3%,17.8%,48.7%,55.1%,56.3%,28.3%,48.1%,66.1%,35.1%,53.2%,21.9%,25.7%,29.1%,19.2%,18.9%,20.9%,29.6%
COc1ccc(C/C(C)=C(\c2ccc(O)cc2)c2ccc(OCCN3CCCC3)cc2)cc1,82.4%,105%,103%,99.1%,104%,100%,103%,108%,101%,104%,73.3%,110%,103%,104%,63.3%,93.8%,104%,106%
C#CC#CC#CC#CC#CC#CC#CC#CC[C@H]1OC[C@@H](COC(=O)O[C@@H](C(=O)O[C@H]2C[C@@]3(O)[C@@H](OC(=O)c4ccccc4)[C@@H]4[C@]5(OC(C)=O)CO[C@@H]5C[C@H](O)[C@@]4(C)C(=O)[C@H](OC(C)=O)C(=C2C)C3(C)C)[C@@H](NC(=O)c2ccccc2)c2ccccc2)O1,25.9%,26%,59.7%,47%,68.3%,61.7%,49.2%,22.6%,44.3%,108%,53.4%,53.2%,-47.8% (active),42.4%,33.7%,18%,48.3%,16.7%
Cc1ccc(Nc2nc(-c3ccc(F)cc3)c(C#N)c(=O)n2C)cc1,62.3%,89.4%,67.3%,63.4%,51%,60.1%,67.5%,61.5%,44.8%,76.2%,35.5%,52.8%,74.7%,68.9%,56.1%,53.4%,86.2%,87.7%
CCN(CC)CCCC(C)Nc1ccc2cc(OC)ccc2n1 (centres undefined),120%,97%,99.8%,109%,62%,113%,105%,98.8%,99.9%,108%,103%,107%,104%,94.4%,84.2%,102%,101%,93.2%
Cc1c(N2CN3C[C@H](C)N4CN(c5c(C)n(C)n(-c6ccccc6)c5=O)CN5C[C@@H](C)N(C2)C3C54)c(=O)n(-c2ccccc2)n1C (some centres undefined),38.1%,96%,104%,106%,103%,99.2%,102%,100%,95.9%,97.2%,105%,113%,105%,103%,94.9%,96.9%,106%,104%
C[C@H]1[C@H](C)CC[C@]2(C(=O)O)CC[C@]3(C)C(=CC[C@@H]4[C@@]5(C)C[C@@H](Cc6cn([C@@H]7O[C@H](CO)[C@@H](O)[C@H](O)[C@H]7O)nn6)[C@H](O)C(C)(C)[C@@H]5CC[C@]43C)[C@H]12,105%,98.3%,97.8%,97.2%,91.7%,88.5%,107%,107%,103%,106%,93.5%,102%,101%,97.6%,92.7%,92%,107%,108%
O=C1Nc2ccccc2/C1=C/c1cn(C[C@@H](O)Cn2c3ccccc3c(=O)c3ccccc32)c2ccccc12,66.3%,67.1%,68.5%,86.7%,88%,73.3%,53.7%,73.5%,62.8%,85.4%,62.7%,73.3%,85.1%,78.7%,45.9%,57.7%,76.1%,68.2%
COc1cc2cc(Oc3ccc(NC(=O)Nc4ccccc4)cc3)c(C)nc2cc1OCCN1CCCCC1,-25.9% (active),44.3%,46.5%,119%,83.1%,110%,92.3%,101%,70.4%,90.5%,88%,86.8%,61.8%,70.3%,31.9%,11.1%,73%,42.4%
CCN(CC)CCNC(=O)c1ccc(-c2nc3ccc4[nH]ncc4c3c3c2CCCC3)cc1,6.02% (active),52.1%,59%,87.3%,76.1%,44.1%,35.3%,78.4%,41.6%,70.9%,44.6%,59.5%,42.9%,28.4%,62.4%,24.1%,84.3%,46.2%
CC[C@H](CC[C@@H](C)[C@H]1CC[C@H]2[C@@H]3CC[C@@H]4CC(=O)/C(=C\c5ccncc5)C[C@]4(C)[C@H]3CC[C@]12C)C(C)C,87.5%,92.2%,100%,104%,110%,99.7%,104%,106%,98.8%,104%,100%,95.2%,101%,102%,95.7%,103%,104%,102%
COc1ccc(Cn2cc(C(=O)N=Nc3c(O)[nH]c4c(Cl)cccc34)nn2)cc1,80.3%,106%,97.4%,123%,104%,113%,103%,113%,97.5%,105%,100%,111%,101%,99.7%,84.3%,91.6%,99.3%,107%
CCN(CC)c1ccc(N2C(=O)/C(=C/c3cccs3)SC2=S)cc1,95.4%,97%,99.6%,95.4%,81.9%,113%,99.4%,101%,103%,96.6%,83%,102%,95.4%,103%,89.9%,95.9%,110%,100%
CCCCn1sc(=O)n(Cc2ccc(CNC(=O)OCc3ccc4c(Br)cc(Br)c(O)c4n3)cc2)c1=O,5.73% (active),18.7%,13.7%,52%,51.7%,34.6%,15.7%,-0.408% (active),18.6%,9.82% (active),69.9%,-16.2% (active),-35.4% (active),24.5%,12%,7.95% (active),24.8%,2.42% (active)
COc1cccc2c(N=NC(=O)c3ccc(S(N)(=O)=O)cc3)c(O)[nH]c12,81.2%,103%,102%,106%,96.8%,107%,101%,114%,101%,105%,92.9%,94.3%,100%,94.8%,91.1%,99.4%,113%,101%
S=c1[nH]c2cc(Cl)ccc2o1,48.5%,81.5%,115%,92.5%,103%,108%,118%,114%,88.6%,106%,92.3%,99.8%,96.5%,94.2%,105%,91.1%,115%,100%

# From PubChem BioAssay (NCI)
